Experimental data taken from PubChem BioAssay AID1159580 (chemical genetic matrix, 2015).
Several values for one entry are separate records, joined by “and”; a condition that tells them apart may be missing. Identical values can stand only once. Hit rate of the full screen: of about 5,500 compounds, about 2,000 (36%) were called active. Inconclusive results (about 18%) are left out. No stated cut-off is given here; in the data, active means normalized growth mostly below about 0.91 (no sharp cut-off); inconclusive means no clear call, values can overlap the other calls; inactive means mostly above about 0.92. The list shows a part of the results.

Assay: chemical genetic growth profiling, strain panel (AID 1159580);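 further: tested at 20 µM; growth read once vehicle control cultures reached saturation at 30 °C; 1 = growth at the plate median or of vehicle wells; lower values mean less growth of the strain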
Settings: S. cerevisiae deletion strains, growth OD

Measured: normalized growth

c1ccc2c(c1)[nH]c1cnccc12
inactive: locus YAL021C, strain ccr4, active compounds read low 1.01 | locus YAL026C, strain drs2, active compounds read low 1.01 | locus YAL030W, strain snc1, active compounds read low 0.999 | locus YBL061C, strain skt5, active compounds read low 0.991 | locus YBR009C, strain hhf1, active compounds read low 1 | locus YBR021W, strain FUR4, active compounds read low 1.05 | locus YBR023C, strain chs3, active compounds read low 0.993 | locus YBR171W, strain sec66, active compounds read low 0.99 | locus YBR229C, strain ROT2, active compounds read low 1.01 | locus YBR231C, strain swc5, active compounds read low 0.999 | locus YBR279W, strain paf1, active compounds read low 1 | locus YCL011C, strain gbp2, active compounds read low 0.998 | locus YCL016C, strain dcc1, active compounds read low 0.999 | locus YCL029C, strain bik1, active compounds read low 0.975 | locus YCL061C, strain MRC1, active compounds read low 0.997 | locus YCL069W, strain vba3, active compounds read low 1 | locus YCR088W, strain abp1, active compounds read low 1 | locus YDL005C, strain med2, active compounds read low 0.989 | locus YDL035C, strain GPR1, active compounds read low 0.991 | locus YDL040C, strain nat1, active compounds read low 0.995 | locus YDL074C, strain BRE1, active compounds read low 0.977 | locus YDL101C, strain DUN1, active compounds read low 0.986 | locus YDL134C, strain PPH21, active compounds read low 1.08 | locus YDL185W, strain tfp1, active compounds read low 0.954 | locus YDL192W, strain arf1, active compounds read low 0.979 | locus YDR001C, strain nth1, active compounds read low 1 | locus YDR069C, strain doa4, active compounds read low 0.977 | locus YDR101C, strain arx1, active compounds read low 0.961 | locus YDR137W, strain rgp1, active compounds read low 0.958 | locus YDR159W, strain sac3, active compounds read low 1.01 | locus YDR162C, strain NBP2, active compounds read low 1.01 | locus YDR195W, strain ref2 0.995 | locus YDR297W, strain sur2, active compounds read low 0.999 | locus YDR318W, strain mcm21, active compounds read low 1.01 | locus YDR334W, strain swr1, active compounds read low 0.998 | locus YDR335W, strain msn5, active compounds read low 0.999 | locus YDR388W, active compounds read low 0.996 | locus YDR392W, strain spt3, active compounds read low 0.967 | locus YDR502C, strain sam2, active compounds read low 0.994 | locus YEL003W, strain gim4, active compounds read low 1 | locus YEL037C, strain rad23, active compounds read low 1.03 | locus YEL061C, strain CIN8 (second series), active compounds read low 1.01 | locus YEL061C, strain CIN8, active compounds read low 0.99 | locus YER015W, strain faa2, active compounds read low 0.982 | locus YER016W, strain bim1, active compounds read low 0.992 | locus YER110C, active compounds read low 0.964 | locus YER111C, strain swi4, active compounds read low 0.984 | locus YER155C, strain BEM2 (second series), active compounds read low 0.965 | locus YER155C, strain BEM2, active compounds read low 1 | locus YER167W, strain BCK2, active compounds read low 1.02 | locus YFR010W, strain ubp6, active compounds read low 1 | locus YGL078C, strain dbp3, active compounds read low 0.981 | locus YGL086W, strain mad1, active compounds read low 0.948 | locus YGL167C, strain pmr1, active compounds read low 0.998 | locus YGL173C, strain kem1, active compounds read low 0.997 | locus YGL227W, strain vid30, active compounds read low 0.999 | locus YGL240W, strain doc1, active compounds read low 0.991 | locus YGL248W, strain PDE1, active compounds read low 1.01 | locus YGL253W, strain hxk2, active compounds read low 1.01 | locus YGR135W, strain pre9, active compounds read low 1 | locus YGR229C, strain SMI1, active compounds read low 1.02 | locus YGR252W, strain gcn5, active compounds read low 1.19 | locus YHR013C, strain ard1, active compounds read low 1.02 | locus YHR027C, strain rpn1, active compounds read low 0.993 | locus YHR030C, strain SLT2, active compounds read low 1 and 1.03 | locus YHR079C, strain IRE1 (second series), active compounds read low 0.984 | locus YHR079C, strain IRE1, active compounds read low 1.03 | locus YHR094C, strain hxt1, active compounds read low 0.994 | locus YHR129C, strain ARP1, active compounds read low 1 | locus YHR142W, strain chs7, active compounds read low 1.01 | locus YHR200W, strain rpn10, active compounds read low 0.98 | locus YIL066C, strain RNR3, active compounds read low 1.01 | locus YIL073C, strain SPO22, active compounds read low 0.995 | locus YIL125W, strain kgd1, active compounds read low 0.992 | locus YIR030C, strain dcg1, active compounds read low 0.991 | locus YJL092W, strain hpr5, active compounds read low 0.995 | locus YJL095W, strain BCK1 (second series), active compounds read low 0.999 | locus YJL095W, strain BCK1, active compounds read low 1 and 1.01 | locus YJL115W, strain asf1, active compounds read low 0.996 | locus YJL129C, strain trk1, active compounds read low 1.01 | locus YJL134W, strain LCB3, active compounds read low 1 | locus YJL154C, strain vps35, active compounds read low 1 | locus YJL164C, strain tpk1, active compounds read low 1.01 | locus YJL166W, strain qcr8, active compounds read low 1 | locus YJL168C, strain set2, active compounds read low 0.979 | locus YJL187C, strain SWE1 (second series), active compounds read low 0.986 | locus YJL187C, strain SWE1, active compounds read low 0.995 | locus YJR043C, strain POL32, active compounds read low 1.04
